# Laboratory results from PubChem BioAssay AID1347421 (Sanford-Burnham Center for Chemical Genomics, 2020).
# Whole data set: some 1,500 compounds, median “activity” near 2, cut for the lowest 2% near -18. The sample as a whole holds a higher share of the lowest values than the screen did. Active and inactive are the calls of the source.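 Rule for the calls: active = inhibition of at least 40% at 10 µM; inconclusive = no clear call, values can overlap the other calls; inactive = the rest.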
# Biological target: Sulfhydryl oxidase 1 (Homo sapiens) (UniProt O00391)
# Assay: QSOX1 enzyme inhibitors, confirmation, biochemical, ROS-Glo luminescence, single concentration (AID 1347421);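 note: 0% = DMSO wells with enzyme and 100% = wells lacking QSOX1 enzyme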
# Conditions: recombinant hQSOX1, RNase A substrate, ROS-Glo H2O2 luminescence; at 10 µM
# Chain of Sulfhydryl oxidase 1 (Homo sapiens) (O00391 whole entry, looked up): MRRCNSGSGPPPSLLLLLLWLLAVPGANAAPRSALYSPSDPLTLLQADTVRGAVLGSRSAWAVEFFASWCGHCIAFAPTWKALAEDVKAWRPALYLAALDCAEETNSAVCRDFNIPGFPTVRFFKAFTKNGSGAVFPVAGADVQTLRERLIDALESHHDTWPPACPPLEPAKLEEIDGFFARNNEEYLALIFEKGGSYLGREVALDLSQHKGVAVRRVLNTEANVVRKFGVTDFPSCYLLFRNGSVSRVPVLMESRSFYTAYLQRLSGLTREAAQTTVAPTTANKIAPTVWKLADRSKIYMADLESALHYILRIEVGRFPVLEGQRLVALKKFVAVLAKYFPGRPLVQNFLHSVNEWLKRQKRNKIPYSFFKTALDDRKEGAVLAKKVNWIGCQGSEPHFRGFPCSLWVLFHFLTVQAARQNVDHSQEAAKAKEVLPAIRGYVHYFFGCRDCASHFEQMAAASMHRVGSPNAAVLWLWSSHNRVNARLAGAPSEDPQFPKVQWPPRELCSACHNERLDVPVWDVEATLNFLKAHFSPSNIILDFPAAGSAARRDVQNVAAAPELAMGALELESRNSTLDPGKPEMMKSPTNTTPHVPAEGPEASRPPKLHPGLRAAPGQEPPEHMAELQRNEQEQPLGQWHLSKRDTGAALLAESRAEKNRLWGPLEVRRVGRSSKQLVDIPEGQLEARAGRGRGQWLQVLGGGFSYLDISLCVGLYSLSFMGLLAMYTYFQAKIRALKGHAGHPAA
row,SMILES,activity
1,CCCCNC(=O)N1CCN(Cc2ccccc2Cl)CC1,-7% (inactive)
2,CN(C)CCC1CN(Cc2cnc(-c3ccccc3)s2)CCO1 (centres undefined),-0.6% (inactive)
3,c1ccc(Cc2nn3c(-c4cccs4)nnc3s2)cc1,-5.3% (inactive)
4,COc1cc(CN2CC[C@@H](N3CCCCCC3)[C@H](O)C2)ccc1F,0.7%
5,COc1ccccc1CCN1CCC(CN(C)C(=O)c2cscn2)CC1,-1.8% (inactive)
6,O=C(Nc1n[nH]c(C2CCCCC2)n1)N1CCOC2(CCCC2)C1,1%
7,Cc1cc(C)c(S(=O)(=O)Nc2ncn[nH]2)c(C)c1,-18.4% (inactive)
8,CC(C)Cn1c(CN(C)Cc2ccco2)cnc1S(=O)(=O)CC1CCCO1 (centres undefined),4.1%
9,O=C(c1cc2ccccc2oc1=O)N1CCOC(CC2CCCCC2)C1 (centres undefined),0.4%
10,O=C(/C=C/c1cccnc1)N1CCCC(N2CCN(c3ccc(F)cc3)CC2)C1 (centres undefined),1%
11,CCSCCn1ncc(N2CCNCC2)cc1=O,1.4%
12,CS(=O)(=O)N(CC(=O)N1CCCC1)Cc1ccc(F)cc1,-19.7% (inactive)
13,COc1ccc(C(C)N(C)Cc2nc(-c3ccc(OC)cc3OC)oc2C)cc1 (centres undefined),5.7%
14,CC(C)(C)C1(c2ccccc2)NC(=O)N(CC(=O)N2CCCCC2)C1=O (centres undefined),-23.9% (inactive)
15,Cc1ccccc1CC(=O)NCC(C)C,-16% (inactive)
16,O=C(O)c1ccc(S(=O)(=O)N2CCSCC2)cc1,-3% (inactive)
17,CCC(=O)Oc1ccc(-c2nc(-c3cccc(OC)c3)no2)cc1,86.9% (active)
18,Cc1ccc(C(=O)N2CCC3(CCCN(Cc4ccc(F)c(F)c4)C3=O)C2)cn1 (centres undefined),3.9%
19,O=C(Nc1ccc(-c2nc3ccccc3[nH]2)cc1)c1ccccn1,5.8%
20,O=c1c2ccccc2nc(NCCO)n1Cc1ccccc1,-20.3% (inactive)
21,NC(=O)COc1ccc(S(=O)(=O)N2CCOCC2)cc1,-13.3% (inactive)
22,COc1ccc(CNCCCN2CCOCC2)cc1OCC(O)CN1CCCC1 (centres undefined),4.6%
23,CCOC(=O)C1(CCCc2ccccc2)CCN(C(=O)CCn2cnnn2)CC1,0.6%

row,SMILES,activity
1,O=C1CCC(C(=O)N2CCC(Oc3cccc(F)c3)CC2)CN1CCc1ccccn1 (centres undefined),0.7%
2,OCC1CCN(C2CCCN(Cc3cccc(OC4CCCC4)c3)C2)CC1 (centres undefined),7%
3,COCc1ccc(C(=O)N2CCC(CCC(=O)NCc3cccnc3)CC2)o1,4.1%
4,O=C(CCC1CCCN(C/C=C/c2ccc(F)cc2)C1)N1CCCC1 (centres undefined),-1.2% (inactive)
5,CCn1cc(-c2nc(-c3ccccn3)no2)cn1,44.4% (active)
6,c1ccc(-c2nn3c(-c4cccs4)nnc3s2)nc1,-20.4% (inactive)
7,COc1ccc(S(=O)(=O)N2CCCC2)cc1N(C)S(C)(=O)=O,-11% (inactive)
8,O=C(NC(=O)N1CCCC1)c1ccc(Cl)cc1,-2.8% (inactive)
9,COc1ccc(N2CCN(C(=O)c3ccc(-n4cnnc4)cc3Cl)CC2)cc1,-13.7% (inactive)
10,Fc1ccc(C2(c3noc(-c4cn[nH]c4)n3)CCOC2)cc1 (centres undefined),2.1%
11,Cc1occc1-c1nnc2n1N=C(c1ccccc1)CS2,-19.7% (inactive)
12,O=C(CN1CCCCCC1)Nc1ccc(Cl)cc1,-10% (inactive)
13,O=C(c1ccc(-c2ccccc2)c(F)c1)C1CCCN(C(=O)CCc2cnccn2)C1 (centres undefined),9.5%
14,CN(C)CCC1CN(C(=O)CSc2ccccc2)CCO1 (centres undefined),4.2%
15,C=C(C)CN(CC)C(=O)c1cc(COc2ccc(-n3cncn3)cc2)on1,9.4%
16,Cc1cc(N2CCN(C(=O)c3cn(Cc4ccccc4F)nn3)CC2)cc(C)n1,2.1%
17,CCN1CCCC1CNC(=O)CCC1CCN(Cc2cc(OC)c3c(c2)OCO3)CC1 (centres undefined),0.6%
18,Cc1ccc(S(=O)(=O)c2ncsc2Cl)cc1,0.6%
19,Cc1cc(CNCc2cccc(OCC(O)CN3CCCCCC3)c2)on1 (centres undefined),-2.7% (inactive)
20,Cc1oc(-c2ccccc2Cl)nc1CN(Cc1cnn(C)c1)C(C)C,5.9%
21,C=CCNC(=O)CCc1ccc(S(=O)(=O)NC)cc1,-11.4% (inactive)
22,CC(C)Oc1ccc(NC(=O)CCN2C(=O)c3ccccc3C2=O)cc1,0.6%
23,COC1=C(OC)C=CC(c2nnn(C3CCNCC3)n2)=[C+]1,-20.6% (inactive)

row,SMILES,activity
1,Cc1nc(-c2ccc(CN3CCC(CCn4cccn4)CC3)cc2)[nH]c(=O)c1F,7.1%
2,COc1ccc(OC)c(-c2nc(CN3CCN(C(=O)c4ccco4)CC3)c(C)o2)c1,-4% (inactive)
3,CCN1CCCC1CN(CC1CCN(CCOC)CC1)C(=O)CCc1ccc(=O)[nH]n1 (centres undefined),6.9%
4,O=C(CCc1ccsc1)N1CCOC(Cc2ccccc2Cl)C1 (centres undefined),20.5%
5,O=C(CCc1ccncc1)N1CCOC(Cc2ccccc2Cl)C1 (centres undefined),3.1%
6,CC(C)Cc1ccc(CN2CCCC(NC3CCN(C)CC3)C2)cc1 (centres undefined),-2.5% (inactive)
7,C=CCC(=O)N(CCOC)CC1CCCN(C2Cc3ccccc3C2)C1 (centres undefined),6.2%
8,O=C(Cn1nnc(-c2cccs2)n1)NCCC1=CCCCC1,-7.9% (inactive)
9,CC(C)CCCC1CN(Cc2ncc[nH]2)CCO1 (centres undefined),5.8%
10,COc1cc(C(=O)NC2CCCCC2)ccc1OC1CCN(C(C)=O)CC1,3.4%
11,COc1ccc(N2CCN(C(=O)c3cccc(-n4cnnc4)c3)CC2)cc1,-22.3% (inactive)
12,NC(=O)C1CCCN(C(=O)Nc2ccc(F)cc2)C1 (centres undefined),-0.4% (inactive)
13,O=C1CCCN1CCCNCc1cccc(OCC(O)CN2CCCCCC2)c1 (centres undefined),5.6%
14,Cc1ccccc1C(=O)Nc1ccccc1C(=O)N(C)C,-20% (inactive)
15,COCCN1C(=O)C(=O)/C(=C(\O)c2ccc(OC)cc2C)C1c1cccnc1 (centres undefined),-3% (inactive)
16,NCc1ccccc1SC1=[C+]C=C[C+]=C1CN1CCOCC1,-11.3% (inactive)
17,COCC(=O)Nc1ccc(S(=O)(=O)N2CCCC(C)C2)cc1 (centres undefined),7.5%
18,c1ccc(-c2nn3c(-c4ccco4)nnc3s2)nc1,-4.2% (inactive)
19,CCN1CCN(c2ncc3c(n2)CC(c2ccc(OC)c(OC)c2)CC3=O)CC1 (centres undefined),-19% (inactive)
20,CC(C)CCCC1CN(C(=O)CCC(N)=O)CCO1 (centres undefined),6.8%
21,COc1ccc(C2CC(=O)c3cnc(NC4CC4)nc3C2)cc1 (centres undefined),3.9%
22,O=C(CN1C(=O)CCNC1=O)N1CCC(OCc2ccccc2)CC1,2.9%
23,O=C(NCC(c1ccc(F)cc1)N1CCCC1)c1cn(CCN2CCOCC2)nn1 (centres undefined),2.4%
